Assay outcomes (PubChem)
Rows were chosen to be rich in hits. Some 12% of all compounds tested hit in one or more screens of this group.
L3MBTL1 inh – L3MBTL1 (human) inhibition. Q9Y468. AlphaScreen L3MBTL1–H3K9me1 peptide binding. Potency, µM (titrated, usually from 57.1 µM), for inactives: at the highest dose activity, negative = inhibition, most hits filed as inhibitors. 230,000 compounds, 0.66% hits; note: % is set by controls: 0 for no effect and ±100 for the full control effect; nearly all actives have a fitted effect of over 60% in size
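First, the protein-peptide complex forms for 30 min at room temperature (L3MBTL1 50 nM, biotinylated H3K9me1 peptide 75 nM). Next, compounds are pin-transferred and incubated 30 min. Finally, AlphaScreen beads are added and read after 30 min.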
Sfp PPTase inh – inhibitors of Bacillus subtilis Sfp phosphopantetheinyl transferase; Potency, µM, inactives show largest response in the series, negative = inhibition, most hits filed as inhibitors; Biochemical Sfp PPTase activity, qHTS; Q9F4F7; 310,000 compounds, 3.5% hits; AID 1490;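 note: the enzyme is Sfp with the accession as filed and its product quenches rhodamine fluorescence; 0% = enzyme reaction without inhibitor and -100% = no enzyme wells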
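Compounds were incubated with enzyme (final 15 nM) for 15 min at room temperature before substrate addition started the reaction. Fluorescence at 525 nm excitation, 598 nm emission was recorded immediately and after 30 minutes.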
BAZ2B inh – blocks human BAZ2B. Q9UIF8. AlphaScreen BAZ2B-H3K14Ac peptide displacement. Potency, µM (doses to about 114 µM), inactives show top-dose activity change, negative = inhibition, usual class: inhibitors. 360,000 compounds, 4.4% hits; note: % is set by controls: 0 for no effect and ±100 for the full control effect; nearly all actives have a fitted effect of over 60% in size
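Multi-concentration screen (max 110 uM) measuring displacement of acetylated histone H3 peptide from BAZ2B by AlphaScreen, using 50 nM protein, 50 nM peptide and 10 ug/mL streptavidin donor plus Ni-chelate acceptor beads.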
G9a block – inhibitors of human histone lysine methyltransferase G9a; Q96KQ7; G9a H3K9 monomethylation, AlphaScreen, 2 h; Potency, µM (titrated, usually from 102 µM), for inactives: top-dose activity, negative = inhibition, hits mostly inhibitors; 350,000 compounds, 8.8% hits; AID 504332; note: % is set by controls: 0 for no effect and ±100 for the full control effect; nearly all actives have a fitted effect of over 75% in size
Target sequence (Q96KQ7 913-1193 limits assumed): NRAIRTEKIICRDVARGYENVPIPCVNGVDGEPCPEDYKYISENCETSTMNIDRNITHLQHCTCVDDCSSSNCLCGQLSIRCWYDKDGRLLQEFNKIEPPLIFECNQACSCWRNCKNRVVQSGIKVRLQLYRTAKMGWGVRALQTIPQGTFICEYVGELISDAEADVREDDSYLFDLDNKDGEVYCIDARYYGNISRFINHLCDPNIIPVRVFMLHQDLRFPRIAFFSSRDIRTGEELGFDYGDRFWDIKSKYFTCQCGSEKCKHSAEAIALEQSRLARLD
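Compounds were preincubated with 20 nM G9a for 15 min, after which biotinylated H3K9 peptide (500 nM) and SAM (20 uM) started a 2 h room-temperature reaction. Monomethylated product was quantified by antibody-based AlphaScreen chemiluminescence.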
JMJD2A Tudor – JMJD2A Tudor domain (human) inhibition. AID 504339. Potency, µM (doses to about 114 µM), inactives show at the top dose activity change, negative = inhibition, most hits filed as inhibitors. 390,000 compounds, 4.4% hits. AlphaScreen JMJD2A-Tudor / H3K4me3 peptide binding. O75164; note: % is set by controls: 0 for no effect and ±100 for the full control effect; nearly all actives have a fitted effect of over 50% in size
HP1b chromo inh – HP1-beta chromodomain-methylated histone interaction inhibition | AID 540317 | 390,000 compounds, 0.56% hits | Potency, µM (highest dose often 114 µM), for the others: top-dose activity change, negative = inhibition, usual class: inhibitors | P83916 | AlphaScreen HP1-beta / biotin-H3K9me3 peptide binding; note: nearly all actives have a fitted effect of over 70% in size
Target sequence (P83916 whole entry, looked up): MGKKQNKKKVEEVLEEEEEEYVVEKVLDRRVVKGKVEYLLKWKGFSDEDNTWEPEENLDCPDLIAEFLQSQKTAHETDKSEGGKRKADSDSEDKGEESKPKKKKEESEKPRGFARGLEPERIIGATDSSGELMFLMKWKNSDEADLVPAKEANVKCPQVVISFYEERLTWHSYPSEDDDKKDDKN
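HP1-beta protein (50 nM final) preincubated 30 min at room temperature with biotinylated H3(1-18)K9me3 peptide (50 nM) in PBS pH 7.4, 0.01% Tween-20, then compound added for 30 min. AlphaScreen streptavidin donor/nickel chelate acceptor beads (10 ug/mL final), 30 min dark, luminescence read.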
Starred values were filed as active, the others as inactive; [ ] = dose if it differs, or a comment. Calls come from the whole dose curve; as a rule, active = well fitted curve in the direction sought with a large enough effect; inconclusive = small, poorly fitted or top-dose-only effect, or another doubt; inactive = no such curve, though single readings can be large; an effect the other way counts as inactive or inconclusive. Potency is the fitted concentration of half-maximal effect.

Results for COc1cccc(C2CC(c3ccccc3Cl)n3nc(N)nc3N2)c1 (configuration not stated) ?
L3MBTL1 inh: -9%; Sfp PPTase inh: -1%; BAZ2B inh: -14%; G9a block: 19%[59 µM]; JMJD2A Tudor: -31%; HP1b chromo inh: 44%

Results for CCOc1ccc(NS(=O)(=O)c2ccc(OCC)c3ncccc23)cc1 ?
Sfp PPTase inh: -3%; BAZ2B inh: -7%; G9a block: 6%; JMJD2A Tudor: -11%; HP1b chromo inh: 6%

How did CN(Cc1cc(Cl)cc(Cl)c1O)Cc1c(O)ccc2ccccc12 do in these assays?
JMJD2A Tudor: inconclusive; HP1b chromo inh: -7%[57 µM]

How did COc1ccc(-c2cnc(C)o2)cc1S(=O)(=O)Nc1ccc(OC(F)(F)F)cc1 do in these assays?
BAZ2B inh: inconclusive; G9a block: 7%[12.7 µM]; JMJD2A Tudor: -20%; HP1b chromo inh: 31%

How did O=C(O)c1ccccc1C(=O)c1ccc(Sc2ccc(Cl)cc2)c([N+](=O)[O-])c1 do in these assays?
L3MBTL1 inh: -12%; Sfp PPTase inh: 14%; BAZ2B inh: inconclusive; JMJD2A Tudor: -23%; HP1b chromo inh: -5%

Results for COc1ccc(O)c(/C=N/Nc2nc(C)cc(-c3ccccc3)n2)c1 ?
JMJD2A Tudor: 35µM*; HP1b chromo inh: inconclusive

Results for CC1CCN(S(=O)(=O)c2ccc3c(c2)CCC(=O)N3CC(=O)Nc2cccc(C#N)c2)CC1 ?
L3MBTL1 inh: inconclusive; BAZ2B inh: 50µM*; G9a block: 3%[12.7 µM]; JMJD2A Tudor: -32%; HP1b chromo inh: -21%

How did COc1cccc(CN2CC34CCC(CC3S2(=O)=O)O4)c1 (configuration not stated) do in these assays?
Sfp PPTase inh: 1%; JMJD2A Tudor: -13%; HP1b chromo inh: 10%

What do the screens show for `CCC(=O)N1CCc2cc(Br)cc(S(=O)(=O)N3CCCC(C(=O)NCc4ccccc4)C3)c21` (configuration not stated)?
BAZ2B inh: -2%; G9a block: 5%[59 µM]; JMJD2A Tudor: -3%; HP1b chromo inh: 34%

Results for CC(Sc1ncc(S(=O)(=O)c2ccc(C(C)C)cc2)c(N)n1)C(=O)Nc1ccccc1 (configuration not stated) ?
BAZ2B inh: -11%; G9a block: -22%[59 µM]; JMJD2A Tudor: -8%; HP1b chromo inh: 7%

How did COc1ccc(/C=N/NC(=O)c2cc(-c3cccn3C)n[nH]2)cc1OC do in these assays?
L3MBTL1 inh: -16%; Sfp PPTase inh: 5%; BAZ2B inh: 50µM*; G9a block: 79µM*; JMJD2A Tudor: -12%[57.1 µM]; HP1b chromo inh: inconclusive

Results for O=c1c2oc3ccccc3c2[nH]c(=S)n1-c1ccccc1 ?
L3MBTL1 inh: 6%; Sfp PPTase inh: 50µM*; BAZ2B inh: 2%; G9a block: 8.9µM*; JMJD2A Tudor: inconclusive; HP1b chromo inh: -27%

How did NC(=O)C(OC(=O)CNC(=O)C1CCCCC1)c1ccccc1 (configuration not stated) do in these assays?
JMJD2A Tudor: -2%[57.1 µM]; HP1b chromo inh: 28%[57 µM]

Results for CCOc1ccccc1NC(=O)c1c(NCc2sccc2C)sc2c1CCCCC2 ?
BAZ2B inh: inconclusive; G9a block: 10µM*; JMJD2A Tudor: inconclusive; HP1b chromo inh: 4%

How did CCOC(=O)c1c(C)[nH]c(C)c1S(=O)(=O)NCC(=O)NCc1ccccc1C do in these assays?
BAZ2B inh: -4%; G9a block: 3%[59 µM]; JMJD2A Tudor: -13%; HP1b chromo inh: 13%

Results for O=C(Nc1cc(Cl)ccc1Cl)c1noc2c1CCCC2 ?
Sfp PPTase inh: 7%; BAZ2B inh: 6%; G9a block: 28%[12.7 µM]; JMJD2A Tudor: -3%; HP1b chromo inh: 55%

What do the screens show for `CC(C)Cn1cc(NC(=O)NCc2ccc(Cl)cc2)c2ccccc2c1=O`?
BAZ2B inh: 3%[57.1 µM]; G9a block: inconclusive; JMJD2A Tudor: 40µM*; HP1b chromo inh: 32%

How did Cc1ccc(CNC(=O)c2nc(SCc3ccc(F)cc3)ncc2Cl)cc1 do in these assays?
BAZ2B inh: 1%; G9a block: 9%[59 µM]; JMJD2A Tudor: -14%; HP1b chromo inh: 3%

How did O=c1c2ccccc2nc(-c2ccc(Cl)cc2Cl)n1O do in these assays?
L3MBTL1 inh: -8%; Sfp PPTase inh: inconclusive; BAZ2B inh: inconclusive; G9a block: 9%; JMJD2A Tudor: -4%[11.4 µM]; HP1b chromo inh: -2%

How did COc1ccc(NCc2cc3cc4c(cc3n(CC(=O)Nc3ccccc3)c2=O)OCO4)cc1 do in these assays?
BAZ2B inh: -35%; G9a block: inconclusive; JMJD2A Tudor: -34%; HP1b chromo inh: 14%

What do the screens show for `CCn1nc(C(=O)OCC(=O)Nc2ncc(Cl)c(C)c2Cl)c2ccccc2c1=O`?
L3MBTL1 inh: -3%; Sfp PPTase inh: 2%; BAZ2B inh: inconclusive; G9a block: 50µM*; JMJD2A Tudor: inconclusive; HP1b chromo inh: -15%

Results for CC12CCC(C(=O)NCCCn3ccnc3)(OC1=O)C2(C)C (configuration not stated) ?
L3MBTL1 inh: 0%; Sfp PPTase inh: 4%; BAZ2B inh: -2%; G9a block: 16µM*; JMJD2A Tudor: -26%[11.4 µM]; HP1b chromo inh: -4%

What do the screens show for `CCOc1ccc(NC(=O)Cn2nnc(-c3ccc(C(N)=O)cc3)n2)cc1S(=O)(=O)N1CCCC1`?
L3MBTL1 inh: -7%; BAZ2B inh: -7%; G9a block: 79µM*; JMJD2A Tudor: -23%; HP1b chromo inh: 6%

How did CCOC(=O)C1(CCOC)CCN(Cc2cccc(OCc3ccccc3)c2)CC1 do in these assays?
L3MBTL1 inh: 0%; Sfp PPTase inh: inconclusive; BAZ2B inh: 4%; G9a block: 34%; JMJD2A Tudor: 10%; HP1b chromo inh: 36%

What do the screens show for `c1ccc(C2NCCn3cccc32)cc1` (configuration not stated)?
L3MBTL1 inh: -6%; Sfp PPTase inh: -14%; BAZ2B inh: inconclusive; G9a block: 50µM*; JMJD2A Tudor: inconclusive; HP1b chromo inh: 26%

Results for Cc1ccc(N2CCN(S(=O)(=O)c3ccc4oc(=O)c5ncn(C)c5c4c3)CC2)c(C)c1 ?
BAZ2B inh: -3%; G9a block: 2%[59 µM]; JMJD2A Tudor: -14%; HP1b chromo inh: 12%

Results for CCN(CC)c1ccc(NC(=O)CN2CCN(CC(=O)Nc3ccc(OC)cc3)CC2)cc1 ?
Sfp PPTase inh: 1%; BAZ2B inh: -26%; G9a block: 11µM*; JMJD2A Tudor: -21%; HP1b chromo inh: 12%
